Bioassay records from PubChem BioAssay.
KCNH2 3.1 inh: qHTS for Inhibitors of KCHN2 3.1: Mutant qHTS | activity change, % (tested at about 1.8 µM) | U2OS KCNH2 3.1, thallium flux FluxOr; stronger effect = lower value | 340,000 tested, 0.95% active | Potassium voltage-gated channel subfamily H member 2, brain isoform KCNH2 3.1 (human) | AID 720553, 2013;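 active = maximum activity change below -70%; inconclusive = maximum activity change from -70% to -50%; inactive = maximum activity change above -50%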;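 also: thallium influx rate constant from kinetic fluorescence after stimulation buffer; % is scaled to controls: 0 for no effect and ±100 for the full control effect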
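Kinetic fluorescence (2 min after stimulation buffer) measures Tl+ influx through KCNH2 3.1 expressed by viral transduction in U2OS cells; the rate constant is normalized against DMSO controls serving as positive and negative references.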
RXFP1 antag: qHTS Assay for Antagonists of the Relaxin Receptor RXFP1; Relaxin receptor 1 (Homo sapiens), Q9HBX9; HEK293-RXFP1, relaxin-stimulated cAMP HTRF, 30 min; stronger effect = lower value; activity change, negative = inhibition, % at 57.5 µM; 350,000 tested, 0.59% active;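 active = activity change of -60% or lower, but not beyond a set lower limit; inconclusive = change between -60% and -40%, or beyond the set limit; inactive = change above -40%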; also: % is scaled to controls: 0 for no effect and ±100 for the full control effect
GRP78 ERSR act: qHTS for Inducers of the Endoplasmic Reticulum Stress Response (ERSR) in Human Glioma: qHTS. U87-MG GRP78 promoter luciferase reporter, 16 h. Potency, µM, for the others: top-dose activation, usual class: activators. 420,000 tested, 0.02% active. AID 602332, 2012; also: potency is read from the fitted curve at half-maximal effect; series mostly up to about 76 µM; % of control where 0% means no effect; nearly all actives have a fitted effect of over 35% in size
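Stably transfected U87-MG glioma cells carrying a GRP78-based luciferase sensor; 16 h compound incubation. Luminescence end-point read 10 min after Bright-Glo addition at room temperature.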
KCNH2 WT inh: qHTS for Inhibitors of KCHN2 3.1: Wildtype qHTS; Voltage-gated inwardly rectifying potassium channel KCNH2 (Homo sapiens), Q12809; 340,000 tested, 0.37% active; U2OS, BacMam KCNH2, thallium flux FluxOr; stronger effect = lower value; activity change, % at 1.84 µM; AID 720551, 2013;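 active = maximum activity change below -70%; inconclusive = maximum activity change between -70% and -50%; inactive = maximum activity change above -50%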; also: % is scaled to controls: 0 for no effect and ±100 for the full control effect
Target sequence (Q12809 whole entry, looked up): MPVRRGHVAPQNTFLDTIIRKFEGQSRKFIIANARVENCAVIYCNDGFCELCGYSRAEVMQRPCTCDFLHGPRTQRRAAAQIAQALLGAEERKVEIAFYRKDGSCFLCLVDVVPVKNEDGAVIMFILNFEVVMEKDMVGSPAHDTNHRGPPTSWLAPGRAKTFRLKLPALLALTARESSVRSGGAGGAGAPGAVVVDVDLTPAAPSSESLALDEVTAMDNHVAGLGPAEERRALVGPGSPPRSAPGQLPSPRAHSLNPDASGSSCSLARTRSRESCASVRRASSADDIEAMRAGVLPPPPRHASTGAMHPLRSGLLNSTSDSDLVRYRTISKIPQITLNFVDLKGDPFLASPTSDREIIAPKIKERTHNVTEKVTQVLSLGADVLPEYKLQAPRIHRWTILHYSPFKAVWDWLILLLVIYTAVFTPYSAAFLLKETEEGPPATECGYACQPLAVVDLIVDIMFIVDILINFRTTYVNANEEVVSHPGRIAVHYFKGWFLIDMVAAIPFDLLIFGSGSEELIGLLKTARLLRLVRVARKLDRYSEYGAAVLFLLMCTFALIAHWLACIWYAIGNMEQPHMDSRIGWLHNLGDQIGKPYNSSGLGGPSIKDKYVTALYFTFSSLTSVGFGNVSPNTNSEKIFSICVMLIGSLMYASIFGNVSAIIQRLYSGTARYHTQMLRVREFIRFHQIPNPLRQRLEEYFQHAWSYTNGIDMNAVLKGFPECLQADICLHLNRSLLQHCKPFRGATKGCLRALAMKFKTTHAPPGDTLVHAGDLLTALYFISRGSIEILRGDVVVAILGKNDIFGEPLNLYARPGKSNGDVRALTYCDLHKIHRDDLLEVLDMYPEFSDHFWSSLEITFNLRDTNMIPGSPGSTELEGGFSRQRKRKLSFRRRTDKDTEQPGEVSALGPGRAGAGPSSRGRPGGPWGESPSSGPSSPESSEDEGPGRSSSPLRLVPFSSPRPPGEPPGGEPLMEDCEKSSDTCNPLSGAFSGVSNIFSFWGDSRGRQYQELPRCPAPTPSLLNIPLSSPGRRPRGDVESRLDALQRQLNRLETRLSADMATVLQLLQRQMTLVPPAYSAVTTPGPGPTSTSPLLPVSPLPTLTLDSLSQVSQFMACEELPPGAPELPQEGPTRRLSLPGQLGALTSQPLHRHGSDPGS
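U2OS cells were transduced with wild-type KCNH2 virus (2.03 x 10^8 / mL) for 4 h at room temperature, then cultured overnight at 37 C. Thallium flux was read with FluxOr dye. Rate constants were normalized to DMSO controls.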
PTHR1 agonist: qHTS for PTHR1 Agonists: Primary Screen | Potency, µM (titrated, usually from 115 µM), without a hit: at the top dose activation, actives largely listed as activators | Parathyroid hormone/parathyroid hormone-related peptide receptor (Homo sapiens), Q03431 | HEK293 GP2 PTHR1 cells, GloSensor cAMP luminescence, 1 h | 410,000 tested, 0.075% active; also: potency is read from the fitted curve at half-maximal effect; nearly all actives have a fitted effect of over 55% in size
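HEK-293-derived GP2 cells expressing PTHR1 and a GloSensor cAMP reporter, 3,000/well, plated overnight, given luciferin plus IBMX (each 0.5 mM as added) for 1 h at 37 °C, then compound for 1 h at 37 °C. Luminescence was read after 15 min at room temperature.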
RXFP1 ag: qHTS Assay for Agonists of the Relaxin Receptor RXFP1. 370,000 tested, 0.3% active. HEK293T-RXFP1 cAMP TR-FRET, 30 min; response scale: percent of porcine relaxin response, buffer zero. Potency, µM (doses to about 57.5 µM), for inactives: top-dose activation, usual class: activators. AID 2676, 2010; also: potency is read from the fitted curve at half-maximal effect; % is scaled to controls: 0 for no effect and ±100 for the full control effect; nearly all actives have a fitted effect of over 60% in size
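HEK293 cells stably expressing RXFP1, treated 30 min at 37C with compounds plus PDE4 inhibitor Ro 20174; cAMP measured by HTRF TR-FRET. Normalized to buffer and 29 nM porcine relaxin; EC50 by Hill fit.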
Numbers without * were called inactive; i = inactive; ? = inconclusive; / = no result given; ! = not confirmed by another sample; [ ] = another dose, or the depositor's remark. Most compounds without a hit are left out; they make up all but 1.4% or so of the library. Unless noted, calls follow the shape of the dose curve; as a rule, active = well fitted curve in the direction sought with a large enough effect; inconclusive = small, poorly fitted or top-dose-only effect, or another doubt; inactive = no such curve, though single readings can be large; an effect the other way counts as inactive or inconclusive.

SMILES	KCNH2 3.1 inh	RXFP1 antag	GRP78 ERSR act	KCNH2 WT inh	PTHR1 agonist	RXFP1 ag
CN(CCOc1ccccc1)CC(O)COc1ccccc1 (stereo unspecified)	-9.8	-5.0	-2.1%	23.7	-6.2%	0.6%
CCOC(=O)N1CCN(C(=S)NC(=O)c2ccc(F)cc2)CC1	-72.5*	8.4	-1.1%	-4.7	-6.0%	0.5%
O=C(CSc1ncccc1-c1nc2ccccc2[nH]1)N1CCc2ccccc21	-8.6	-3.0	8.2%	13.6	i	8.3%
O=C(Nc1ccccc1N1CCN(C(=O)c2ccccc2)CC1)c1cc(Br)ccc1Cl	-92.3*	4.8	-2.9%	?	-6.8%[57.5 µM]	3.2%
OCC1(Cc2ccc(Cl)cc2)CCN(CC2CC=CCC2)CC1 (stereo unspecified)	-72.1*	-6.5	-2.5%	36.4	i	0.8%
C#CCOCCOCCOCCNc1nc(N2CCN(C(=O)Cn3cc(CC(C)O)nn3)CC2)nc(N2CCN(C(=O)[C@H](C)n3cc(CCCN=C(N)N)nn3)CC2)n1 (stereo partly specified)	-146.8*	/	-2.4%	0.4	i	3.9%
O=C1CCN(CCc2ccccc2)CCN1[C@H](COc1ccccc1)c1ccccc1	-114.7*	/	1.6%	-130.3*	-44.0%	0.0%
CC(/C=N/NC(=O)c1cc(-c2ccc(C)o2)[nH]n1)=C\c1ccccc1	-26.7	-16.2	-4.0%	/	-12.4%	1.3%
O=C(CC1C(=O)N(c2ccccc2)C(=S)N1c1ccccc1)c1ccc(Br)cc1 (stereo unspecified)	2.9	-73.2*	-1.7%	5.1	i	1.3%
O=C(O)CNC(=O)[C@@H](CS)Cc1ccccc1	/	/	-4.3%	/	/	/
N/C(=N\N=C/c1ccc(F)cc1)N/N=C\c1ccc(F)cc1	-72.9*	-18.7	12.1%	7.3	-22.6%	0.9%
Cc1ccc(-c2csc(/C=C3/SC(C)C(=O)N3CC(=O)Nc3ccccc3F)n2)cc1 (stereo unspecified)	5.5	-83.7*	-1.2%	1.0	-10.0%	/
Cc1ccc(/C([O-])=C(/C(=S)NCc2ccccc2)[n+]2cccc(CO)c2)cc1[N+](=O)[O-]	1.6	-0.3	-5.3%	-73.5*	i	-3.7%
CCCCN(CCCC)CCCNC(=O)C12CN(Cc3ccccc3)CC1C(c1cccc([N+](=O)[O-])c1)=NO2 (stereo unspecified)	-86.7*	/	1.8%	-75.6*	i	0.0%
Cc1cc(S(=O)(=O)N2CCC(NC(=O)C34CC5CC(CC(C5)C3)C4)CC2)ccc1-n1cnnn1	-89.3*	0.5	-2.9%	10.9	i	0.2%
COCCn1c(SCC(=O)NC2CCCC2)nc2ccccc2c1=O	5.0	-6.3	-1.2%	-17.9	i	2.5%
Cc1c(NS(=O)(=O)c2ccc(Br)cc2)c(=O)n(-c2ccccc2)n1C	-33.3	-0.6	-3.6%	0.6	i	1.6%
Cc1ccc(C)c(Cn2cnc3c(cnn3-c3ccc(F)cc3)c2=O)c1	/	-15.4	-3.5%	/	-20.0%	0.7%
Cc1cccc(N(C)C(=S)Oc2ccc3ccccc3c2)c1	-24.7	-71.5*	3.1%	9.4	-7.1%	1.8%
COC(=O)c1cc(OC)c(OC)cc1NC(=O)CN1CCOCC1	4.7	-20.5	-3.3%	-236.4*	-5.7%[57.5 µM]	3.0%
O=C(Nc1ccc(S(=O)(=O)N2CCCC2)cc1)C1CCN(S(=O)(=O)c2ccc(F)cc2)CC1	-105.5*	6.4	-3.1%	-2.0	-85.3%	0.1%
CCOC(=O)c1nc(C)sc1-c1ccnn1S(=O)(=O)c1cccc(Cl)c1	6.4	11.4	0.4%	-135.0*	-17.4%	-1.4%
COc1cccc(OC)c1OCCN1CCN(C(c2ccccc2)c2ccccc2)CC1	-102.8*	-22.1	-2.4%	?	i	0.1%
Cc1ccc(-n2cccn2)c(CN2CCCC(CNC(=O)c3ccc(F)cc3)C2)c1 (stereo unspecified)	-47.5	8.4	-3.7%	-25.3	i	1.7%
Cc1c(NC(=O)COC(=O)C23CC4CC(CC(Br)(C4)C2)C3)c(=O)n(-c2ccccc2)n1C	-5.6	-7.1	-0.4%	3.1	-60.6%	0.0%
SMILES	KCNH2 3.1 inh	RXFP1 antag	GRP78 ERSR act	KCNH2 WT inh	PTHR1 agonist	RXFP1 ag
COc1ccccc1CNC(=O)CCC(=O)Nc1nnc(C(C)C)s1	2.0	7.5	-1.7%	3.6	i	-0.1%
CS(=O)(=O)c1ccc(Cl)c(NC(=O)C2CC(=O)N(Cc3ccco3)C2)c1 (stereo unspecified)	-44.9	-5.8	-3.0%	1.0	-12.6%	-0.1%
COC(=O)c1sccc1NC(=O)Nc1ccc(C)cc1	15.1	-2.1	12.7%	5.3	-24.0%	-2.0%
COc1cc(/C=N/NC(=O)c2ccc(Cl)c(S(N)(=O)=O)c2)ccc1OCC(N)=O	21.6	-1.0	-2.5%	-142.3*	-15.3%	0.6%
COc1cccc(Cn2cnc(-c3ccccc3OC)c2-c2cccnc2)c1	/	/	/	/	24.2%	/
COc1ccc(N(CC(=O)NCc2ccc(Cl)cc2)S(=O)(=O)c2c(C)noc2C)cc1	-18.6	-6.0	-1.5%	1.1	-0.1%	2.2%
CCNc1oc(COc2ccccc2F)nc1C#N	2.6	-4.2	-0.8%	-1.9	-15.7%	2.2%
CCCCC(CC)COS(=O)(=O)O (stereo unspecified)	/	/	1.1%	/	/	/
CCOC(=O)c1cc(-c2ccccc2)n(CCC(=O)Nc2ccc(C(F)(F)F)cc2)c1C	/	-67.1*	?	/	-90.8%	1.2%
C[C@@H]1CN([C@H](C)CO)C(=O)CCCn2nncc2CO[C@@H]1CN(C)C(=O)Nc1cccc2ccccc12	11.1	6.2	-4.8%	-77.3*	-21.7%	/
COc1ccc(/C=C/C(=O)Nc2cccc(S(=O)(=O)N3CCOCC3)c2)cc1OC	1.1	-11.8	-2.9%	1.6	-57.0%	0.8%
CCOc1ccccc1NC(=O)/C=C/c1ccccc1[N+](=O)[O-]	1.4	-3.8	2.7%	-13.6	i	3.6%
CCOC(=O)C(=O)N(Nc1ccc(C)cc1)c1ccc(C)cc1	-21.9	-68.3*	4.6%	-6.6	-14.9%	3.8%
O=C(N/N=C/c1cccc(O)c1)c1cc(-c2ccc3c(c2)OCO3)n[nH]1	-4.6	-69.0*	-1.2%	-5.9	-32.3%	-0.3%
COc1ccc(S(=O)(=O)N2CCCC2)cc1C(=O)N1CCCCC1	1.6	-0.8	-3.4%	-14.4	-3.0%	2.0%
CC1CCN(CC[C@H]2CCCN2S(=O)(=O)c2cccc(O)c2)CC1	3.3	/	-3.4%	10.8	-3.7%	1.6%
Cc1cccc(CS(=O)(=O)c2ncc(Cl)c(C(=O)NCc3ccccc3)n2)c1	17.3	-62.2*!	-13.3%	-11.9	-53.6%	-0.8%
CCOC(=O)c1c(C)[nH]c(C(=O)N/N=C\c2ccccc2O)c1C	-7.3	/	-1.1%	24.3	-10.9%	1.0%
